NR2F2 inh = blocks human COUP-TFII nuclear receptor; P24468; HEK293T NGFI-A luciferase reporter, luminescence; inhibition, % at 8.6 µM; 370,000 tested, 0.7% active; AID 686940;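 active = inhibition above a per-plate cutoff, mean inhibition of test wells between control levels plus 3 SD, cut at about 38% in these data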;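 also: cells cotransfected with COUP-TFII expression vector driving the NGFI-A reporter; 0% = median of COUP-TF2 test wells and 100% = reporter-only cells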
NCOA3 inh = inhibitors of human steroid receptor coactivator 3 (SRC3). Q9Y6Q9. HEK293 GAL4-SRC3 luciferase reporter, luminescence. inhibition, % at 3.6 µM. 360,000 tested, 0.17% active;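 active = inhibition above a per-campaign cutoff, the mean of all compounds plus 3 SD, cut at about 60% in these data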;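 also: 0% = DMSO-treated cells and 100% = gossypol-treated cells at 36 µM; higher means less SRC3-driven luciferase light from the GAL4 reporter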
SRC2 inh = human SRC2 (NCOA2) inhibition; Q15596; HEK293 GAL4-SRC2 luciferase reporter, luminescence; inhibition, % at 9 µM; 370,000 tested, 0.17% active;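 active = inhibition above the mean inhibition of all tested compounds plus 3 SD, set per campaign, cut at about 52% in these data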;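 also: 0% = DMSO treated cells and 100% = cells given Gossypol at 36 µM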
SRC1 inh = inhibitors of human steroid receptor coactivator 1 (SRC1). 360,000 tested, 0.12% active. inhibition, % at 3.6 µM. Q15788. HEK293 GAL4-SRC1 luciferase reporter, luminescence;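 active = inhibition above the campaign mean plus 3 SD, with each screening campaign given its own cutoff, cut at about 60% in these data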;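 also: 0% = DMSO treated cells and 100% = gossypol at 36 µM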
Gli-Sufu block = Gli-Sufu pathway antagonism | 340,000 tested, 0.74% active | inhibition, % at 5 µM | Sufu-KO-LIGHT fibroblasts, Gli luciferase reporter luminescence | AID 588413;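 active = inhibition above about 55%, limit read from the data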;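 also: 0% = DMSO-treated cells and 100% = wells with medium but no cells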
NR5A2 inv ag = inverse agonists of human LRH-1 (NR5A2) | O00482 | HEK293T StAR-luciferase reporter, LRH-1 transfected, 24 h | inhibition, % at 3.6 µM | 360,000 tested, 0.13% active;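 active = inhibition above the mean inhibition of all tested compounds plus 3 SD, cut at about 73% in these data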;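 also: 0% = DMSO wells and 100% = reporter-only cells lacking LRH-1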
Gli antag conf = confirmation of Gli-SUFU pathway antagonists. AID 602428. inhibition, % at 5 µM. shares compounds with Gli-Sufu block. 2,500 tested, 40% active. Sufu-KO-LIGHT cells, Gli luciferase reporter, luminescence;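 active = mean inhibition at 5 µM reaching about 45%, limit read from the data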;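 also: plate controls were DMSO-treated cells for no effect and wells lacking cells for full effect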
Gli cytotox = cytotoxic in Gli-SUFU antagonist counter-screen; AID 651994; shares compounds with Gli-Sufu block; 2,500 tested, 32% active; cytotoxicity, % at 5 µM; Sufu-KO-LIGHT cells cytotoxicity, ATP luminescence;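 active = mean cytotoxicity at 5 µM above about 25%, limit read from the data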;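 also: cells exposed to compound overnight for roughly 16 to 18 hours; plate controls were DMSO wells with cells for no effect and medium without cells for full effect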
Wnt3a counter = inhibits Wnt3a reporter, counter-screen for Gli-SUFU antagonists; shares compounds with Gli-Sufu block; Wnt-LIGHT cells, Wnt3a-driven luciferase reporter, luminescence; inhibition, % at 6.25 µM; 2,500 tested, 20% active; AID 651995;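 active = mean inhibition above about 25%, limit read from the data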
An asterisk follows results filed as active; · = no result shown. Only some compounds are listed: those with a hit (about 1.3% of all), similar ones and a draw of the others.

SMILES	NR2F2 inh	NCOA3 inh	SRC2 inh	SRC1 inh	Gli-Sufu block	NR5A2 inv ag	Gli antag conf	Gli cytotox	Wnt3a counter
Cc1csc(N(C(=O)c2cccc(S(=O)(=O)N(C)C)c2)c2ccccc2)n1	-13	-9	-32	13	57*	-26	23	4	-4
COc1ccc(NC(=O)c2cccc(S(=O)(=O)N3CCN(c4ccccc4)CC3)c2)c(OC)c1	14	-9	-2	-2	-4	-3	·	·	·
CC(C)=CCN1CCN(Cc2cccn2-c2ncccn2)CC1CCO (stereo not drawn)	5	2	-2	1	51	-23	18	5	-38
CN(C)S(=O)(=O)c1cccc(NC(=O)C(c2ccccc2)c2ccccc2)c1	0	-8	-15	6	-14	-3	·	·	·
COc1ccc(-c2nc3n(c(=O)c2C#N)CCS3)cc1	-12	5	28	2	56*	1	14	19	-21
CCOC(=O)CNC(=O)c1c(C)nn(-c2ccccc2)c1Cl	-5	-3	-16	-34	95*	16	12	22	-11
CCSc1nc(N)c(C#N)c(-c2ccco2)c1C#N	2	-2	-8	-14	89*	-1	30	1	-4
Nc1ccc(C(=O)c2cccs2)cn1	13	5	-9	-14	-7	10	·	·	·
Cc1ccc(NC(=O)CC(NCC2CCCO2)C(=O)O)cc1C (stereo not drawn)	6	-16	-14	-6	57*	10	21	-2	14
O=C(NC1CCN(Cc2ccccc2)CC1)C1CCN(S(=O)(=O)c2cccc3cccnc23)CC1	20	-1	-13	-12	-15	7	·	·	·
Cc1nn(C(C)(C)C)c(OC(=O)c2ccco2)c1Sc1ccccc1	17	9	6	7	92*	19	36	4	0
COc1ccccc1Cc1c(-c2ccccc2)nc2ccc(C)cn12	-48	·	-42	·	·	·	·	·	·
CC1(C)C(=O)Nc2ccccc2N1C(=O)COC(=O)CSc1ccc(Cl)cc1	-9	-14	6	-6	12	-18	·	·	·
O=C(c1cccs1)N1CCN(c2nc3ccccc3s2)CC1	-5	-5	-4	-23	-8	11	·	·	·
CNC(=S)N/N=C(\C)c1ccc(N2CCOCC2)cc1	-6	-10	-22	-17	68*	-29	-18	7	-68
OC1(C#Cc2c(-c3ccsc3)sc3ccccc23)CCCCC1	-20	·	-35	·	·	·	·	·	·
O=S(=O)(c1cc(C(F)(F)F)ccc1Cl)N1CCCCCC1	10	11	-22	6	-3	-10	·	·	·
CCCC[C@H]1C2CC(OC(=O)NCCCC(=O)OCC)C(C2)[C@H]2CCCCN21 (stereo partly drawn)	8	·	1	·	·	·	·	·	·
COc1ccc(C(=O)Nc2ccc(N3CCN(Cc4ccccc4)CC3)cc2)cc1	-22	-12	-4	-20	-5	7	·	·	·
Cc1ccc(C2=CCN(C)C(=O)N2c2ccc(Br)cc2)cc1	7	·	-5	·	·	·	·	·	·
Cc1oc(-c2cccc(Cl)c2)nc1CN1CCC(C(=O)N2CCN(c3ccccc3F)CC2)CC1	13	6	5	-6	84*	-4	28	21	-37
O=C1C(=O)N(CCCn2ccnc2)C(c2ccc(Br)cc2)/C1=C(\O)c1ccc2c(c1)OCCO2 (stereo not drawn)	-19	12	-12	-24	-10	-13	·	·	·
